Source: PubChem BioAssay AID1159506 (National Center for Advancing Translational Sciences (NCATS), 2015)
Whole data set: some 59,000 sequences, median the read-out near -0.00055, cut for the lowest 2% near -2. The entries come from a sample that favours the lowest values as a whole.

Assay: Identification of proteins required for the processing of the EWS-FLI1 nascent transcript;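 also: robust z of luciferase light less the median z of siRNAs with the same seed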
Conditions: TC32 Ewing sarcoma NR0B1-luc vs CMV-luc (EWS-FLI1 target promoter against control promoter), 48 h; screened at 20 nM (by protocol)
Method: Ewing sarcoma (ES) cells depend on the EWS-FLI1 fusion transcription factor for cell survival. Using an assay of EWS-FLI1 activity and genome-wide siRNA screening we have identified proteins required for the processing of the EWS-FLI1 nascent transcript. Parallel genome-wide siRNA-mediated RNAi screens were conducted in Ewing sarcoma TC32 cell lines expressing a luciferase (luc) reporter protein driven by either the promoter of the EWS-FLI1 target gene NR0B1 (TC32-NR0B1-luc) or the CMV promoter (TC32-CMV-luc). Luciferase activity was assessed 48 hours post siRNA-transfection.
Twenty microl of serum-free media containing Lipofectamine RNAiMax (0.05 microl) was added to wells containing siRNA (0.8 pmol). Lipid and siRNA were allowed to complex for 45 min at ambient temperature before addition of 600 cells in RPMI-1640, 20% FBS to yield final transfection mixtures containing 20 nM siRNA in RPMI-1640, 10% FBS. Luciferase expression was measured using OneGlo (Promega, Madison, WI). The genome-wide screening campaign was conducted using Ambion's human genome library version 4.1 (Ambion, Austin TX). This library targets approximately 21000 human genes, three siRNAs per gene. Each siRNA is arrayed in an individual well of a 384-well plate. Parallel transfections were conducted in TC32-NR0B1-luc and TC32-CMV-luc cell lines and luciferase expression (OneGlo, Promega) was assayed 48 h later on a PerkinElmer Envision 2104 Multilabel plate reader (PerkinElmer, Waltham, MA). Qiagen's AllStars Negative control was incorporated on all screening plates for normalization (16 wells per plate). Qiagen, Germantown, MDsiGL4 was incorporated as a positive transfection control (16 wells per plate) on all plates. […] The raw luciferase data for the NR0B1- and CMV-luc screens were normalized and z-score-MAD transformed using standard methods (Chung et al., 2008). The miRNA-like seed sequence of every siRNA was determined and the median z-score for all siRNA sequences with the same seed sequence was calculated. This z-score was subtracted from the z-score associated with each siRNA with that seed sequence to generate a seed-adjusted z-score value (Z) that was used when the results for the three siRNAs corresponding to each gene were compared (Marine et al., 2012)

Row | Sequence | seed-corrected z-score
1 | UUAGGAACUCGAACGACGU against GTF2F1 | 0.889
2 | AAGUUGGUGAUUAAUCUCC against DERL2 | -0.311
3 | UUCGCAUUGCUUCUAACUC against UACA | 0.538
4 | AGCUUGUAAACACUUCUGC against RGN | -2.52
5 | UUAUUUAUUGCCGCUCAGG against SFTA2 | -2.64
6 | UUCAGCUAUAAAGUAAAGC against IL18 | -13
7 | UGAGGAACCAGUUCCAAGG against TMEM60 | -0.737
8 | UCUUGAAUUGAGCAAGUCC against MGAT5 | 0.401
9 | UAUCGUAAAAUCACAUGAG against AMFR | 0.503
10 | UUUAGAGGCAGGGAGAAGC against MT1XP1 | -2.16
11 | UUGACUGUCACUGAGGUAG against SDK2 | -0.0428
12 | UUUGUAGCAAGGAAUACAG against OR7A5 | -3.5
13 | AAUGUAUCUAAGCAACUUC against DDIAS | -0.473
14 | UGUUAGGUAAGGCUAGGUC against UTS2B | 0.63
15 | UGGGUAUACAGUCAUCAUC against SLC38A9 | -2.9
16 | UUCUUGACGUGCUUCAUUC against SCO1 | -0.488
17 | UUGCAUUUUAUCACAGUAG against LY96 | -0.122
18 | AUGGAUUCUUCAAUCGUCC against SMARCAD1 | 0.8
19 | UCGUUUACAAACAUGAGUC against MPDZ | 0.35
20 | UGGGAUCUAACUCCUUAGC against IFT172 | -2.76
21 | ACAUCUAUCACAUCUAAGG against ZC3H13 | 0.428
22 | UCUGGAUUAACGGUGGUCU against NOVA1 | -3.04
23 | UAAUUCACUAACUUCAAGC against SLC37A3 | 0.139

Row | Sequence | seed-corrected z-score
24 | AUCGGGAAGAGAGUGUAUC against PTAFR | 0.45
25 | UUAGUAUUUGGUAUUCAGA against FCGR1A | -0.211
26 | ACAGUAAUCCAUAUGGAGG against GPR139 | 0.177
27 | UUCCGUACAAAAUUGUGCA against ARAF | -0.24
28 | UGAGUUUGAAGGUGAAUUC against TMEM207 | 0.374
29 | AUGUUGCCCACGUCCUUGG against RABIF | -3.06
30 | UAGCAUGUAACGUGUGACC against CNTNAP1 | -0.734
31 | UACGAUAUCAGCAUUGCAG against CNOT6 | 0.29
32 | AAUGUUGUUCUGUUUGUCC against FAM122C | -1.09
33 | UUCGUUCACGGCUAUGACC against CHL1 | 0.202
34 | UGAUCUCAGUCCUCGCUGC against LINC01118 | -0.476
35 | UAGGAUACAUUGCUGAUGC against CASC1 | -0.353
36 | UAUGUCUUUCAGACUGACC against RPTN | -1
37 | UAAUUGUCAGCUGAUUGUC against CDC6 | -0.689
38 | UGAUCGUACAGGUGCAUCG against IL1B | -0.147
39 | UUACGAAUGACAUCCUUUG against CKAP5 | -2.84
40 | UCAAGUAAACUAGUCGUUU against VKORC1L1 | -0.26
41 | UAAGGUUCGACCUGCAGAG against MNX1-AS1 | -2.4
42 | UUAGCAAGCAUCCUUUCGC against LTN1 | -0.45
43 | UAUUUGUCCAGGUAUGGUG against ERRFI1 | -0.215
44 | UUUGGUGCAAAAACCGUGU against WTIP | -2
45 | UGGUGAUUCAGAUAGCUGG against ARHGAP11A | -0.84
46 | UUAAUAACCUCAGAAAUGG against TCTEX1D1 | 0.0567

Row | Sequence | seed-corrected z-score
47 | UUUUUAACAGAGGUCUCCA against RAB42P1 | -0.18
48 | UUCUGGAUAACAAAGUCAC against PCDH1 | 0.112
49 | AAUCGUACACUCUCCGUAG against CHST2 | -1.01
50 | UACGAUGUCACCUAUAUUG against CSMD2 | -0.00124
51 | UACGUAGUCGUCAUCAUCU against FAM83G | -0.453
52 | UCAGCAUAUAGCAGGAUCC against NPR2 | -0.565
53 | UAUGUUGUCACGCAGCACU against HIST1H4F | 1.31
54 | UGCCGUCUUACUCUUUGCG against C19orf53 | -0.415
55 | UGUUUCUACCCUUUGCUCC against FAM174B | -0.127
56 | UUUUUCUUCACAGGUGUUU against HIST1H1D | -0.582
57 | UAAAGAGUGGUGUUGGUGG against RSPH3 | -0.756
58 | AAACUUGGUUGAGUGAUCC against KRBA2 | 0.654
59 | AAAGUCCCAAGUGCUAAGA against FAM180B | 2.95
60 | AACCGCUCCAUUUUUGCUC against POM121L12 | 0.212
61 | UCAGAAAUGACCUUGUUGC against LOC729187 | 1.39
62 | UCAUAGUCGAUCACCACUG against COL23A1 | -0.458
63 | UUGUCUAGAAGAAUUGUCG against TTC3 | -0.75
64 | UUUCAGCUGCGCUCGGUUC against GOLGA6L2 | -3.72
65 | UUUAUAAAGAGGGUGGAUC against SGCB | -0.0761
66 | UAUGAUCGAACUUUUUGAG against RSG1 | -2.03
67 | AUGGGAAUAGGAAAGUAUG against OR2M4 | -2.09
68 | AUUGCUCUGAAGUGAAUUC against LMO4 | -0.726
69 | UUCAUCACAACCUUCCGUG against TLR5 | 0.937

Row | Sequence | seed-corrected z-score
70 | UAAAGAUCAAUUCGCUUUG against GLRB | -0.775
71 | AUAGAUGCGAUCUAUGAGC against TRE17 | 0.156
72 | UAUGGGACACUUAUUGGAG against PVRIG | -0.543
73 | UUGCUUAUUCUCUCUCACG against CAAP1 | -3.02
74 | UAAUAUUACCUUUAUGUUG against TBC1D3P2 | 2.12
75 | UUUGGUGCACGUAACUUGG against C6orf203 | -2.05
76 | AGAGGUCUGAGCACAGUUC against HSPA6 | -1.34
77 | GGAUUUGCAGCGCAAAGCC against LYPD1 | -0.365
78 | GCUUGCACGACUCACAGAC against DEFB105A | 1.34
79 | UUGCUAUUCCUCCUGGUAG against IRF2BP2 | -0.0854
80 | UCUGGAUCAAAGGGUGUUG against TMEM134 | -4.42
81 | UCAAUCAUCCGUGAGUUGC against WBSCR22 | 0.315
82 | UCGAUCUUCAGGUCGUUGC against ATXN1 | -0.921
83 | UCAACAUUAGGUUUCUUAG against TAF9B | 0.431
84 | UUGCAAUGCAUGGUGCACC against FAM136A | -1.35
85 | UCCGGAAGUACUGUCGAAG against PPP2R1A | -0.186
86 | UGUGCCUUUCUGACGAUGG against SBK2 | 0.535
87 | AAAGUUGGAAUACCGAGGU against C15orf61 | 0.00537
88 | UCUGCUUCACCAGUUACUC against HNRNPH1 | -2.08
89 | AAUAUGUCGUUGUAAGUGC against ZNF644 | -0.209
90 | AUGGGUAAGAUGUAUGUUG against ZFAND1 | -0.296
91 | UCAAGGAUAAGAGAGAUUG against RORC | 0.034
92 | AAAGAGGUGAUAGAGCACG against PAQR4 | -1.03

Row | Sequence | seed-corrected z-score
93 | AAGCUUGCCAAUACCCUGG against RPLP2 | -2.77
94 | UCACUAGCAAGGUUCUCCC against LARP4B | 0.24
95 | UUCUGGAUUAGAAAGGUUC against NKRF | 0.43
96 | UUAGCAUGCAAAAUCGCCC against CWC22 | -3.73
97 | UAAUGUACUUGAUCGCAGC against ASCL3 | -1.12
98 | UGAUGGUCACAAUCCUCUC against PCBP3 | -2.79
99 | UUGUCCUUCAGGAACACCG against EPB41L1 | 0.385
100 | UAGUGUAAACAAGAAGUUG against ABHD10 | 0.996
101 | AUUGUUUGUGGUAUUGUAG against CRHR1 | 0.211
102 | UAAUGCUUGAGGCACUUGG against CALHM2 | 0.134
103 | UCCCGGGACAGCAUGUAGU against USP17L9P | 0.146
104 | UUUCAUCUGAAGACAGGAC against DDIT3 | -1.09
105 | UGCAGUAAACAUUUCGUUG against ADAMTS9 | -0.75
106 | UGAACUUCUGGAGUCCCUC against CCDC115 | 1.1
107 | UCUGGUUAUCAGAAAACCC against PCNP | 0.114
108 | UGGUUAGCAAUGCAUAUUC against SV2C | 0.364
109 | UUACGUAAUCCAGGGAUCG against LANCL2 | -1.2
110 | UUCCGGAUUACACCAGUGC against FAM171A2 | 0.108
111 | UUUCUUCCAACGCAGUCUG against MRPS23 | -2.67
112 | UCGGGUGUUUUGGUCUUGC against LMOD1 | -2.52
113 | UAGCUGUUCCUUGUAGUUG against NABP1 | 0.675
114 | AUUCGUAUGGUUCAUGUCC against PRPF8 | -2.88
115 | AAGGCUCCAAUGAUAAGUG against NRG4 | -0.154

Row | Sequence | seed-corrected z-score
116 | AAGUUCAUAAGAUUCCAUG against MGP | 0.212
117 | UCUGGUGUACAAGUAGUCC against FICD | 0.433
118 | UCCUUGUCGAACAUGAGCC against NTNG2 | -2.93
119 | UUGGUAUCAAGGUCUACAC against DENND4B | -0.319
120 | UUGUAUUCCACAGAAGUAA against SLC25A41 | 0.115
121 | AAGUUGAAGAUAAGAGUCC against C11orf63 | -0.178
122 | UCUUCGUUGAGUGCAUCCC against SOCS2-AS1 | -0.904
123 | UCAAGAGAAUUCUGUAAUC against C5orf60 | -0.0754
124 | UGACGUGUCAUUCUCAUAC against ZNF69 | -2.01
125 | UUUCUUAGAUGAGACAUUG against EBLN2 | -12.2
126 | UUCUUUUGUCCAUACAAUC against TAS2R45 | -2.34
127 | AGUUAUAUCAGUCGUGAUC against FERMT2 | 0.187
128 | AAUAUAACGACUAAUGUCC against CTNNBIP1 | 0.971
129 | UUGAAUUCAUUGCAUGUCC against CTSZ | 0.0627
130 | AAUGGUGUUGCUCUUCUCC against ZNF23 | 1.51
131 | AUUGCAAAAGUAGAUUUAC against RPL26P30 | 0.181
132 | AAACCUUUUGCAUCUAUGG against GSTA12P | 0.753
133 | UGACUAUUAGGUCUUUAGC against BCAT1 | -0.111
134 | ACAGGAGCCACCCUAAAAG against WDR86 | 0.75
